In PubChem BioAssay AID1159580 (chemical genetic matrix, 2015):
About 2,000 (36%) of roughly 5,500 compounds were called active. Another 18% or so got no clear call; they are omitted. Cut-off read from the data, not from the text of the source: active = normalized growth mostly below about 0.91 (no sharp cut-off); inconclusive = no clear call, values can overlap the other calls; inactive = mostly above about 0.92. The list shows a part of the results.

Assay: chemical genetic growth profiling, strain panel (AID 1159580);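 note: tested at 20 µM; growth read once vehicle control cultures reached saturation at 30 °C; 1 = growth at the plate median or of vehicle wells; lower values mean less growth of the strain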
Details: S. cerevisiae deletion strains, growth OD

Measured: normalized growth

CO[C@H]1/C=C/O[C@@]2(C)Oc3c(C)c(O)c4c(O)c(c5c(nc6cc(C)ccn65)c4c3C2=O)NC(=O)/C(C)=C\C=C\[C@H](C)[C@H](O)[C@@H](C)C(O)[C@@H](C)[C@H](OC(C)=O)[C@@H]1C (stereo not given in full)
inactive: locus YAL021C, strain ccr4, hits give low values 1.04 | locus YAL026C, strain drs2, hits give low values 1.04 | locus YAL030W, strain snc1, hits give low values 1.04 | locus YBL061C, strain skt5, hits give low values 1.04 | locus YBR009C, strain hhf1, hits give low values 1.01 | locus YBR023C, strain chs3, hits give low values 1.05 | locus YBR171W, strain sec66, hits give low values 1.06 | locus YBR231C, strain swc5, hits give low values 1.05 | locus YBR279W, strain paf1, hits give low values 1.03 | locus YCL011C, strain gbp2, hits give low values 1.05 | locus YCL016C, strain dcc1, hits give low values 1.03 | locus YCL061C, strain MRC1, hits give low values 1.04 | locus YCL069W, strain vba3, hits give low values 1.05 | locus YCR088W, strain abp1, hits give low values 1.04 | locus YDL005C, strain med2, hits give low values 1.06 | locus YDL040C, strain nat1, hits give low values 1.03 | locus YDR001C, strain nth1, hits give low values 1.04 | locus YDR069C, strain doa4, hits give low values 1.04 | locus YDR137W, strain rgp1, hits give low values 0.988 | locus YDR159W, strain sac3, hits give low values 1.05 | locus YDR195W, strain ref2 1.05 | locus YDR297W, strain sur2, hits give low values 1.04 | locus YDR334W, strain swr1, hits give low values 1.03 | locus YDR335W, strain msn5, hits give low values 1.04 | locus YDR392W, strain spt3, hits give low values 0.961 | locus YEL003W, strain gim4, hits give low values 1.04 | locus YEL037C, strain rad23, hits give low values 1.04 | locus YEL061C, strain CIN8 (second series), hits give low values 1.04 | locus YER015W, strain faa2, hits give low values 1.04 | locus YER016W, strain bim1, hits give low values 1.03 | locus YER111C, strain swi4, hits give low values 1.05 | locus YER155C, strain BEM2 (second series), hits give low values 1.02 | locus YFR010W, strain ubp6, hits give low values 1.04 | locus YGL167C, strain pmr1, hits give low values 1.04 | locus YGL173C, strain kem1, hits give low values 1.04 | locus YGL227W, strain vid30, hits give low values 1.05 | locus YGL240W, strain doc1, hits give low values 1.03 | locus YGL253W, strain hxk2, hits give low values 1.06 | locus YHR013C, strain ard1, hits give low values 1.08 | locus YHR027C, strain rpn1, hits give low values 1.04 | locus YHR030C, strain SLT2, hits give low values 1.03 | locus YHR079C, strain IRE1, hits give low values 1.03 | locus YHR142W, strain chs7, hits give low values 1.07 | locus YJL092W, strain hpr5, hits give low values 1.04 | locus YJL095W, strain BCK1 (second series), hits give low values 1.03 | locus YJL095W, strain BCK1, hits give low values 0.988 | locus YJL115W, strain asf1, hits give low values 1.04 | locus YJL129C, strain trk1, hits give low values 1.06 | locus YJL154C, strain vps35, hits give low values 1.04 | locus YJL164C, strain tpk1, hits give low values 1.04 | locus YJL166W, strain qcr8, hits give low values 1.05 | locus YJL187C, strain SWE1, hits give low values 1.06 | locus YJR066W, strain TOR1, hits give low values 0.982 | locus YKL160W, strain elf1, hits give low values 1.05 | locus YKR026C, strain gcn3, hits give low values 1.05 | locus YKR091W, strain srl3, hits give low values 1.04 | locus YLL001W, strain dnm1, hits give low values 1.08 | locus YLL026W, hits give low values 1.04 | locus YLL041C, strain sdh2, hits give low values 1.04 | locus YLR027C, strain aat2, hits give low values 1.03 | locus YLR113W, strain HOG1, hits give low values 1.01 | locus YLR221C, strain rsa3, hits give low values 1.06 | locus YLR258W, strain gsy2, hits give low values 1.04 | locus YLR262C, strain YPT6 (second series), hits give low values 1.09 | locus YLR320W, strain mms22, hits give low values 1.04 | locus YLR342W, strain FKS1, hits give low values 1.04 | locus YLR357W, strain rsc2, hits give low values 1.07 | locus YLR370C, strain arc18, hits give low values 1.04 | locus YLR384C, strain iki3, hits give low values 1.04 | locus YML120C, strain ndi1, hits give low values 1.02 | locus YMR058W, strain fet3, hits give low values 1.03 | locus YMR125W, strain sto1, hits give low values 1.05 | locus YMR129W, hits give low values 1.03 | locus YMR205C, strain PFK2, hits give low values 1.05 | locus YMR231W, strain pep5, hits give low values 1.04 | locus YNL071W, strain lat1, hits give low values 1.05 | locus YNL183C, strain NPR1, hits give low values 0.988 | locus YNL209W, strain ssb2, hits give low values 1.03 | locus YNL248C, strain rpa49, hits give low values 1.06 | locus YNL322C, strain KRE1 (second series), hits give low values 1.05 | locus YNR049C, strain mso1, hits give low values 1.03 | locus YOR001W, strain rrp6, hits give low values 1.01 | locus YOR070C, strain gyp1, hits give low values 1.04 | locus YOR080W, strain dia2, hits give low values 1.04 | locus YOR083W, strain WHI5, hits give low values 1.04 | locus YOR106W, strain vam3, hits give low values 1.1 | locus YOR231W, strain MKK1, hits give low values 0.989 | locus YOR265W, strain rbl2, hits give low values 1.03 | locus YOR270C, strain vph1, hits give low values 1.1 | locus YOR290C, strain snf2, hits give low values 1.04 | locus YPL051W, strain arl3, hits give low values 1.02 | locus YPL078C, strain atp4, hits give low values 1.05 | locus YPL106C, strain sse1, hits give low values 1.03 | locus YPL240C, strain hsp82, hits give low values 1.04 | locus YPL256C, strain CLN2, hits give low values 1.06
